Menin MLL FP FL – displaces fluorescein MLL peptide from human menin; Fluorescence polarization, fluorescein-MLL peptide displacement from menin; FP activity change, % at 61.4 µM; 290,000 tested, under 10 active; active = well fitted curve in the direction sought with a large enough effect in the polarisation, not every such curve was filed as active; inconclusive = small, poorly fitted or top-dose-only effect, or effect the other way, or a change in a side signal; inactive = no such curve, though single readings can be large or run the other way; the % refers to the polarisation
MLL CXXC-DNA inh – MLL CXXC-DNA interaction inhibition. Q03164. MLL-CXXC / FITC-HOXA9 DNA fluorescence polarization. Potency, µM (highest dose often 115 µM), actives largely listed as inhibitors. AID 2662. 290,000 compounds, 0.037% hits; active = well fitted inhibition curve with a large enough effect in the polarisation, with a control signal flat, not every such curve was filed as active; inconclusive = small, poorly fitted or top-dose-only effect, or effect the other way, or a change in a side signal; inactive = no such curve, though single readings can be large or run the other way; the % refers to the polarisation
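Purified MLL-CXXC (added from a 7 uM solution) was preincubated 5 min at ambient with pinned compounds in 50 mM Tris-HCl pH 7.5, 50 mM NaCl, 1 mM DTT, 0.05% BSA. Fluorescein-labeled HOX-A9 DNA (50 nM solution) followed, 30 min, then polarization read.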
RGS12 GoLoco inh – inhibitors of human Gai1-RGS12 GoLoco interaction (red fluorophore). P63096. Gai1:RGS12 GoLoco peptide FP, rhodamine, 10 min. Potency, µM (titrated, usually from 61.6 µM), actives largely listed as inhibitors. 230,000 compounds, 0.44% hits. AID 880; active = well fitted inhibition curve with a large enough effect, not every such curve was filed as active; inactive = no such curve, though single readings can be large or run the other way; note: nearly all actives have a fitted effect of over 30% in size
Target sequence (P63096 whole entry, looked up): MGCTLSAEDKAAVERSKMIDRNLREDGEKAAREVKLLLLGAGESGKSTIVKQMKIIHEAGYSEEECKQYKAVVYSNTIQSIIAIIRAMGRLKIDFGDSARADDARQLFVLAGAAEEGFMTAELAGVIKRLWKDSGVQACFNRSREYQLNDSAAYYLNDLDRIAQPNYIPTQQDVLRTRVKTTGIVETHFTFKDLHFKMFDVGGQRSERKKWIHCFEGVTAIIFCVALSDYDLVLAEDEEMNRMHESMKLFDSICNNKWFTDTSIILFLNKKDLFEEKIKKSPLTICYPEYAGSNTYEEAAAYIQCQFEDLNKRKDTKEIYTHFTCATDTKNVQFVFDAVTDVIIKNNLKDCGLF
Menin MLL FP TR – menin-MLL binding inhibition, Texas Red mutant peptide | O00255 | Menin + Texas Red MLL mutant peptide, fluorescence polarization | Potency, µM (doses to about 61.6 µM), most hits filed as inhibitors | 270,000 compounds, 0.23% hits; active = well fitted inhibition curve with a large enough effect in the polarisation, with a control signal flat, not every such curve was filed as active; inconclusive = small, poorly fitted or top-dose-only effect, or effect the other way, or a change in a side signal; inactive = no such curve, though single readings can be large or run the other way; the % refers to the polarisation
ERG Ets-DNA blk – ERG Ets/DNA interaction inhibition | fluorescence polarization, His-ERG Ets domain / labelled DNA | Potency, µM (doses to about 76.9 µM), hits mostly inhibitors | 370,000 compounds, 0.028% hits | AID 624246; active = well fitted inhibition curve with a large enough effect in the polarisation, with a control signal flat; inconclusive = small, poorly fitted or top-dose-only effect, or effect the other way, or a change in a side signal; inactive = no such curve, though single readings can be large or run the other way; the % refers to the polarisation;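 note: polarization taken with two DNA probes labelled with fluorescein and Texas red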
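His-tagged ERG Ets domain (1 uM in the protein solution; 300mM KCl, 50mM Tris-HCl, 1mM EDTA, 1mM DTT, pH 7.5) received compound, then a probe mix of 5 nM fluorescein-DNA and 100nM Texas-615-DNA. Fluorescence polarization was read for both dyes.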
Numbers stand for hits; . = inactive; ? = inconclusive; / = not tested or not shown; [ ] = dose if it differs, or a comment. The entries come from a sample that favours hits as a whole.

SMILES | Menin MLL FP FL | MLL CXXC-DNA inh | RGS12 GoLoco inh | Menin MLL FP TR | ERG Ets-DNA blk
Cc1ccc(S(=O)(=O)NCc2ccc3c(c2)cc(C)n3C)cc1 | . | . | . | ? | 7.08µM
Cc1[nH]c2ccccc2c1C(=O)CN1C(=O)C(=O)N(C2CCCC2)C1=O | . | . | . | . | .
CNCC(=O)O | / | / | / | / | .
N#Cc1cc2c(=O)n3ccccc3nc2n(-c2nnc(SCc3ccccc3Cl)s2)c1=O | / | / | / | / | .
O=C(O)c1ccc(Nc2cc(Cl)c3nonc3c2[N+](=O)[O-])cc1 | . | . | 14µM | ? | .
CCOc1ccc(CCNC(=O)c2cc(C)nc3c2c(C)nn3-c2cccc(F)c2)cc1 | / | / | / | / | .
COc1ccc(CCN2C(=O)N(c3ccc(C)cc3)C(=O)C2CC(=O)Nc2ccc(F)cc2)cc1 (centres undefined) | / | / | / | / | .
CSc1cccc(NC(=O)c2ccc3c(c2)c(C)c(C)n3Cc2ccc(F)cc2)c1 | / | / | / | / | .
CCOc1ccc(CC(=O)NCc2ccc3c(c2)cc(C)n3C)cc1 | . | . | . | . | 39.8µM
Cc1cc2ccccc2n1CCNC(=O)c1cccs1 | ? | . | . | ? | 32µM
CC1CCCCN1S(=O)(=O)c1ccc(C(=O)Nc2ccccc2-c2nc3ccccc3[nH]2)cc1 (centres undefined) | / | . | . | / | .
CCOC(=O)c1cc(-c2ccc(OC)cc2)n(CCC(=O)Nc2cccc(C)c2C)c1C | / | / | / | / | .
CC[C@H](C)[C@H](NC(=O)[C@H](CCCNC(=N)N)NC(=O)[C@@H](NC(=O)[C@H](CCCNC(=N)N)NC(=O)[C@H](CCCCN)NC(=O)[C@H](CCCNC(=N)N)NC(=O)[C@@H](NC(=O)[C@H](CC(N)=O)NC(=O)[C@@H](N)CS)[C@@H](C)O)[C@@H](C)CC)C(=O)N[C@@H](CCC(N)=O)C(=O)N[C@@H](CCCNC(=N)N)C(=O)NCC(=O)N1CCC[C@H]1C(=O)NCC(=O)N[C@@H](CCCNC(=N)N)C(=O)N[C@@H](C)C(=O)N[C@@H](Cc1ccccc1)C(=O)N[C@H](C(=O)N[C@H](C(=O)N[C@H](C(=O)NCC(=O)N[C@@H](CCCCN)C(=O)O)[C@@H](C)CC)[C@@H](C)O)C(C)C | . | / | / | ? | /
O=C(CSc1nnc(CNC(=O)c2ccccc2)n1-c1cccc(Cl)c1)Nc1ccccc1F | / | / | / | / | .
COc1ccc2nc(NC(=O)C3CCCN(S(=O)(=O)c4cccs4)C3)sc2c1 (centres undefined) | . | . | . | 22µM | .
NC(=O)C[N+]1(CC#CC(O)(c2ccccc2)c2ccccc2)CCCC1 | . | . | 8.9µM | . | .
Cc1n[nH]c(C)c1N1C(=O)c2cccc3c(N4CCCCCC4)ccc(c23)C1=O | ? | ? | 20µM | ? | ?
COc1ccc(C2CC(=O)C3=C(C2)Nc2ccccc2N(C(=O)CCC(=O)O)C3c2ccc(F)cc2)cc1 (centres undefined) | . | . | 5.6µM | / | .
CC(C)N1C(=O)CC2(CC[N+](C)(CCOC(=O)C(c3ccccc3)c3ccccc3)CC2)C1=O (centres undefined) | . | . | 11µM | . | .
O=S(=O)(O)c1cc(O)c2c(O)c(N=Nc3cc(Cl)ccc3O)c(S(=O)(=O)O)cc2c1 | . | . | / | ? | .
CCOc1ccccc1C(=O)Nc1nnc(COC)s1 | . | . | 50.1µM | ? | .
O=C1/C(=N\S(=O)(=O)c2cccs2)C([n+]2ccc(CCCc3ccccc3)cc2)=C([O-])c2ccccc21 | . | . | . | / | .
COCCn1c(=O)cnc2cnc(N3CCN(C)CC3)nc21 | . | / | . | 35µM | /
O=C(Nc1ccccc1-c1nc2ccccc2[nH]1)c1ccc(S(=O)(=O)N2CCCCC2)cc1 | . | . | . | 10µM | .
CC(=O)Nc1ccc(-c2csc(NC(=O)C3CC(=O)N(c4ccc5c(c4)OCCO5)C3)n2)cc1 (centres undefined) | . | . | . | / | 22.4µM
CCC(C)Nc1ccc(NC(C)CC)cc1 (centres undefined) | / | / | 31.6µM | / | .
CCC[N+]1(CC#CC(O)(c2ccccc2)C2CCCCC2)CCCCC1 (centres undefined) | . | . | . | / | .
CC1=CC(C#N)(C#N)C(C#N)(C#N)C(c2ccccc2)N1 (centres undefined) | ? | 39.8µM | 31.6µM | . | /
CCCC(=O)Nc1nnc(SCc2cc(=O)n3cccc(C)c3n2)s1 | / | / | / | / | .
CCOC(=O)c1ccc2c(c1)n(CC)c(/C=C/N(C)c1ccccc1)[n+]2CC | . | . | 1.6µM | . | .

High-throughput results from PubChem BioAssay.
